The target of the first assay is AMP-activated protein kinase, AMPK (Homo sapiens) (UniProt P54646+O43741+P54619+Q9UGJ0+Q9Y478+Q13131+Q9UGI9). The experiment in a line: AMP-dependent Kinase enzyme assay. An in vitro enzyme assay that detects ADP turnover that is directly proportional to AMPK activity. This uses naive AMPK that is activated during the assay with MK-8722. The assay is classed as functional. Further details: scale not given: direction of the effect not stated beside the values. The note with it: 30 µM.
Sequence of Sialic acid-binding Ig-like lectin 9 (Homo sapiens) (Q9Y336 whole entry): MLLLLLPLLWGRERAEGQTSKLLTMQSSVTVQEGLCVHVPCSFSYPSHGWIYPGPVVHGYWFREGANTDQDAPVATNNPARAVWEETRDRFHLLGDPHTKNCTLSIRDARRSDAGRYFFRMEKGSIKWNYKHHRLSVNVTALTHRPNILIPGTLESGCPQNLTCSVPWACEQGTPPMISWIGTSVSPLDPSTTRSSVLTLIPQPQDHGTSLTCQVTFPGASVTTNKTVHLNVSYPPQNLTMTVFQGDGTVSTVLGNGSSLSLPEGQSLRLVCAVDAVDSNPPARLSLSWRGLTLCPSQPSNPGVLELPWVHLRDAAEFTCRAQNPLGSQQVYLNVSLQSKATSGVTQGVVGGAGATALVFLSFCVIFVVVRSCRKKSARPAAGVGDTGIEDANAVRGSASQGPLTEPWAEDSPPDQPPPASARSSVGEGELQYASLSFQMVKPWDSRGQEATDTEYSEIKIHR
Take `Cc1ccc2c(c1)CN(C(=O)C1CCCCC1)C(CN(C)C)CO2` (stereo not given): the Percent Effect amounted to 11.3%.

`O=C(O)c1cc2c(nc1O)CC(c1cccs1)CC2=O` (stereo not given): the Percent Effect was -2.58%.

`Cc1nc(N2CCCC2)nc2c1CCN(C(=O)C1CCCC1)CC2`: the Percent Effect is 0.866%.

As for `Cc1ccc(CC(=O)NCCCNS(C)(=O)=O)cc1`, the Percent Effect was 3.16%.

With `CSCC(CCO)NC(=O)Nc1cc(C)ccc1C` (stereo not given), the Percent Effect was 0.417%.

On to `COC(=O)c1sccc1S(=O)(=O)N1CCC(Oc2ncccc2Cl)CC1`, for which the Percent Effect came to 18.7%.

Turning to `Cc1cc(-c2cnn(CCNC(=O)C3CCCO3)c2C2CC2)on1` (stereo not given), the Percent Effect came to 12%.

As for `Cc1ccc(NS(=O)(=O)CC2=NC(=O)n3cccc3C2=O)cc1`, the Percent Effect was -2.73%.

For the molecule `CCS(=O)(=O)N1CCc2ccc(NC(=O)Nc3ccc(F)cc3F)cc21`, the Percent Effect was found to be 2.67%.

For `Cc1csc(C2CCCN(C(=O)c3cnc[nH]3)C2)n1` (stereo not given), the Percent Effect is -8.22%.

On to `O=C(c1ccc[nH]1)N1CCc2c(COCC3CC3)cncc2C1`, for which the Percent Effect came to 0.508%.

In the case of `CC(C)c1nn(C)c(N(C)C)c1CNCc1ccccc1CN(C)C`, the Percent Effect was -8.08%.

As to `c1ccc(-c2noc(CN3CCC(c4ccn[nH]4)CC3)n2)cc1`, the Percent Effect is -9.82%.

For `Cc1ccc(C)c(NC(=O)N(C)Cc2cnn(C)c2)c1`, the Percent Effect is -1.59%.

With `COc1ccc(CN(Cc2cncn2C)CC2CCCO2)cc1OC` (stereo not given), the Percent Effect came to 11.9%.

As to `CN(C)C(=O)CC1CC2(CCN(C(=O)N(C)C)CC2)Oc2ccccc21` (stereo not given), the Percent Effect was -0.534%.

On to `Cc1noc(C)c1C(=O)NCC(C)N(C)C` (stereo not given), for which the Percent Effect was -3.02%.

For the molecule `COc1ccc2c(c1)CC(NC(=O)NCc1cccs1)CO2` (stereo not given), the Percent Effect amounted to 5.45%.

With `Cc1cc(C)n(CC2CCCN2C(=O)c2ccc3c(c2)nnn3C)n1` (stereo not given), the Percent Effect is -3.73%.

`O=C1[C@@H]2CCN(Cc3ccoc3)C[C@@H]2OCCN1Cc1cccnc1`: the Percent Effect turned out to be 6.25%.

Consider `CCc1nnc(CN(C)c2nc(C(C)C)nc3c2cnn3C)o1`, for which the Percent Effect worked out at 6.88%.

Regarding `CCOC(=O)NC(CNC(=O)CCc1ccccn1)CC(C)C` (stereo not given), the Percent Effect turned out to be 0.68%.

On to `CC(C)c1nn(C)c(N(C)C)c1CNCCC(=O)NC1CCCC1`, for which the Percent Effect is -15.3%.

As for `Cc1cnn(CC2CCCN2C(=O)c2cnc3n[nH]c(C)c3c2)c1` (stereo not given), the Percent Effect is 0.256%.

In the case of `O=C(c1ccnnc1)N1C[C@H]2CCC[C@@]2(COCC2CCOCC2)C1`, the Percent Effect came to 2.91%.

For the molecule `Cc1nccn1CC1CCCN1S(=O)(=O)Cc1ccccc1` (stereo not given), the Percent Effect is 2.14%.

In the case of `CC(C)c1n[nH]c(C2CN(C(=O)CCn3ccccc3=O)CCO2)n1` (stereo not given), the Percent Effect was 3.8%.

`Cc1ccc(C(NC(=O)CC2CCN(C(C)C)CC2)C(=O)O)cc1` (stereo not given): the Percent Effect was -0.654%.

On to `c1ccc(-c2nnn3c2COC(CNCC2CCOCC2)C3)cc1` (stereo not given), for which the Percent Effect amounted to 10.9%.

For the molecule `O=C(c1cncc(N2CCC3(CCNCC3)CC2)n1)N1CCCC1`, the Percent Effect was determined as 1.16%.

`Cc1cc(NC(=O)NCCc2cccs2)n(C)n1`: the Percent Effect was -1.97%.

Consider `Cc1nc(-c2ccco2)ccc1C(=O)N1CCCC1Cn1cccn1` (stereo not given), for which the Percent Effect is 3.11%.

In the case of `CCOCC1CN(C(=O)CS(C)(=O)=O)Cc2cnn(C)c21` (stereo not given), the Percent Effect was -16.6%.

For `O=C1CC(c2ccccc2F)c2c(n3ccsc3nc2=O)N1` (stereo not given), the Percent Effect was found to be 1.41%.

Regarding `O=C(c1cccnc1-n1cccn1)N1CCN(CC2CC2)CC1`, the Percent Effect is -1.98%.

`COc1cc(C(=O)N(Cc2cnn(C)c2)C(C)C)ccc1OCC(N)=O`: the Percent Effect was -10.1%.

As to `Cc1nn(C)c(C)c1C1CCCN1CC(=O)NC(C1CC1)C1CC1` (stereo not given), the Percent Effect is -8.63%.

For `Cc1nc(C2CCCN(C(=O)c3cccc4c3OCO4)C2)no1` (stereo not given), the Percent Effect turned out to be 6.75%.

For the molecule `COCCNC(=O)C(C)n1cc(Br)cn1` (stereo not given), the Percent Effect came to 1.52%.

On to `Cc1nc(CN2CCOC(c3nc(C(C)C)n[nH]3)C2)oc1C` (stereo not given), for which the Percent Effect is 3.22%.

Another assay addresses Sialic acid-binding Ig-like lectin 9 (Homo sapiens) (UniProt Q9Y336). The experiment in a line: Hs-Siglec9 ALPHAscreen SOP 20170721. Further details: scale not given: direction of the effect not stated beside the values. The note with it: 10 µM. In general terms: Alpha assays give light when donor and acceptor beads are brought close together.
On to `Cc1ccc2c(c1)CN(C(=O)C1CCCCC1)C(CN(C)C)CO2` (stereo not given), for which the Percent Effect is -8.18%.

Regarding `O=C(O)c1cc2c(nc1O)CC(c1cccs1)CC2=O` (stereo not given), the Percent Effect is -0.782%.

`Cc1nc(N2CCCC2)nc2c1CCN(C(=O)C1CCCC1)CC2`: the Percent Effect was 2.33%.

`Cc1ccc(CC(=O)NCCCNS(C)(=O)=O)cc1`: the Percent Effect is 0.198%.

In the case of `CSCC(CCO)NC(=O)Nc1cc(C)ccc1C` (stereo not given), the Percent Effect is -7.14%.

Consider `COC(=O)c1sccc1S(=O)(=O)N1CCC(Oc2ncccc2Cl)CC1`, for which the Percent Effect stood at 1.08%.

`Cc1cc(-c2cnn(CCNC(=O)C3CCCO3)c2C2CC2)on1` (stereo not given): the Percent Effect came out at 8.12%.

Take `Cc1ccc(NS(=O)(=O)CC2=NC(=O)n3cccc3C2=O)cc1`: the Percent Effect worked out at 6.4%.

Turning to `CCS(=O)(=O)N1CCc2ccc(NC(=O)Nc3ccc(F)cc3F)cc21`, the Percent Effect was -0.508%.

With `Cc1csc(C2CCCN(C(=O)c3cnc[nH]3)C2)n1` (stereo not given), the Percent Effect amounted to 15.3%.

Consider `O=C(c1ccc[nH]1)N1CCc2c(COCC3CC3)cncc2C1`, for which the Percent Effect was -7.71%.

With `CC(C)c1nn(C)c(N(C)C)c1CNCc1ccccc1CN(C)C`, the Percent Effect worked out at 13%.

`c1ccc(-c2noc(CN3CCC(c4ccn[nH]4)CC3)n2)cc1`: the Percent Effect came out at 9.87%.

Take `Cc1ccc(C)c(NC(=O)N(C)Cc2cnn(C)c2)c1`: the Percent Effect was -5.73%.

Regarding `COc1ccc(CN(Cc2cncn2C)CC2CCCO2)cc1OC` (stereo not given), the Percent Effect was found to be 0.383%.

Take `CN(C)C(=O)CC1CC2(CCN(C(=O)N(C)C)CC2)Oc2ccccc21` (stereo not given): the Percent Effect is -1.19%.

For the molecule `Cc1noc(C)c1C(=O)NCC(C)N(C)C` (stereo not given), the Percent Effect was -9.99%.

On to `COc1ccc2c(c1)CC(NC(=O)NCc1cccs1)CO2` (stereo not given), for which the Percent Effect is -2.89%.

Turning to `Cc1cc(C)n(CC2CCCN2C(=O)c2ccc3c(c2)nnn3C)n1` (stereo not given), the Percent Effect is -4.94%.

On to `O=C1[C@@H]2CCN(Cc3ccoc3)C[C@@H]2OCCN1Cc1cccnc1`, for which the Percent Effect amounted to 5.81%.

In the case of `CCc1nnc(CN(C)c2nc(C(C)C)nc3c2cnn3C)o1`, the Percent Effect was -0.661%.

As for `CCOC(=O)NC(CNC(=O)CCc1ccccn1)CC(C)C` (stereo not given), the Percent Effect is -3.55%.

Regarding `CC(C)c1nn(C)c(N(C)C)c1CNCCC(=O)NC1CCCC1`, the Percent Effect turned out to be 3.05%.

For the molecule `Cc1cnn(CC2CCCN2C(=O)c2cnc3n[nH]c(C)c3c2)c1` (stereo not given), the Percent Effect is -4.46%.

For the molecule `O=C(c1ccnnc1)N1C[C@H]2CCC[C@@]2(COCC2CCOCC2)C1`, the Percent Effect was 1.16%.

As to `Cc1nccn1CC1CCCN1S(=O)(=O)Cc1ccccc1` (stereo not given), the Percent Effect was found to be 4.66%.

For `CC(C)c1n[nH]c(C2CN(C(=O)CCn3ccccc3=O)CCO2)n1` (stereo not given), the Percent Effect was -2.89%.

For `Cc1ccc(C(NC(=O)CC2CCN(C(C)C)CC2)C(=O)O)cc1` (stereo not given), the Percent Effect is -0.948%.

Take `c1ccc(-c2nnn3c2COC(CNCC2CCOCC2)C3)cc1` (stereo not given): the Percent Effect was 4.62%.

`O=C(c1cncc(N2CCC3(CCNCC3)CC2)n1)N1CCCC1`: the Percent Effect was 15.6%.

As for `Cc1cc(NC(=O)NCCc2cccs2)n(C)n1`, the Percent Effect is -7.64%.

With `Cc1nc(-c2ccco2)ccc1C(=O)N1CCCC1Cn1cccn1` (stereo not given), the Percent Effect worked out at 2.49%.

With `CCOCC1CN(C(=O)CS(C)(=O)=O)Cc2cnn(C)c21` (stereo not given), the Percent Effect amounted to 8.66%.

Turning to `O=C1CC(c2ccccc2F)c2c(n3ccsc3nc2=O)N1` (stereo not given), the Percent Effect was 7.25%.

Take `O=C(c1cccnc1-n1cccn1)N1CCN(CC2CC2)CC1`: the Percent Effect was found to be 1.24%.

On to `COc1cc(C(=O)N(Cc2cnn(C)c2)C(C)C)ccc1OCC(N)=O`, for which the Percent Effect is -6.52%.

Regarding `Cc1nn(C)c(C)c1C1CCCN1CC(=O)NC(C1CC1)C1CC1` (stereo not given), the Percent Effect turned out to be 11.2%.

In the case of `Cc1nc(C2CCCN(C(=O)c3cccc4c3OCO4)C2)no1` (stereo not given), the Percent Effect worked out at 0.303%.

Turning to `COCCNC(=O)C(C)n1cc(Br)cn1` (stereo not given), the Percent Effect came out at 7.73%.

On to `Cc1nc(CN2CCOC(c3nc(C(C)C)n[nH]3)C2)oc1C` (stereo not given), for which the Percent Effect was 7.38%.

These data come from ChEMBL document CHEMBL3988442, “University of Dundee, Small-Polar-MMV Screening Library” (2021).
